The sample as a whole holds a higher share of hits than the screen did.
Cycloheximide cs: affects cycloheximide protein synthesis inhibition readout, counter-screen; cell reporter, cycloheximide protein synthesis inhibition counterscreen; max response, %; 300,000 tested, 12% active; AID 2314; in the data active = max response mostly above about 13%, no sharp cut-off; inactive = mostly below about 14%; also: read at 38.3 µM for the half of the compounds with a filed dose; 0% is about no effect
LmPK inh: LmPK (Leishmania mexicana) enzyme inhibition. purified LmPK, Kinase-Glo ATP luminescence, 1 h. Potency, µM (highest dose often 57.5 µM), without a hit: at the top dose activity change, negative = inhibition, hits mostly inhibitors. 290,000 tested, 0.37% active; also: potency is read from the fitted curve at half-maximal effect; % is scaled to controls: 0 for no effect and ±100 for the full control effect
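Pyruvate kinase activity monitored as ATP production (luciferase luminescence). Conditions: 0.1 nM enzyme, 0.5 mM PEP, 0.1 mM ADP, 1 h, RT; normalized against uninhibited and no-enzyme wells.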
Shiga inhibitor: Shiga toxin inhibition; Vero cells, Shiga toxin protein synthesis inhibition reporter; inhibition, % at 38.7 µM; 290,000 tested, 9.2% active; in the data active = inhibition mostly above about 28%, no sharp cut-off; inactive = mostly below about 43%; also: 0% is about no effect
RE007 growth inh: less growth of the S. pombe RE007 Vpr strain | S. pombe RE007 Vpr strain, BacTiter-Glo ATP luminescence, 24 h | Potency, µM (doses to about 92.2 µM), without a hit: at the top dose activity change, negative = less growth, most hits filed as inhibitors | 360,000 tested, 0.21% active; active = well fitted falling curve with a large enough effect; inconclusive = small, poorly fitted or top-dose-only effect; inactive = no such curve, though single readings can be large or run the other way; also: potency is read from the fitted curve at half-maximal effect; % is scaled to controls: 0 for no effect and ±100 for the full control effect; nearly all actives have a fitted effect of over 50% in size
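Fission yeast strain RE007, carrying one chromosomally integrated HIV-1 vpr copy, was seeded at OD 0.01 in PMG+AL medium with 23 nL pinned compound. After 24 h at 30 °C and 99% humidity, viability was read by BacTiter-Glo luminescence.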
Giardia FBPA inh: blocks Giardia fructose-bisphosphate aldolase activity; A8B2U2; purified Giardia FBPA; Potency, µM (titrated, usually from 59.6 µM), for inactives: at the highest dose activity, negative = inhibition, usual class: inhibitors; 290,000 tested, 0.71% active; also: potency is read from the fitted curve at half-maximal effect; % is scaled to controls: 0 for no effect and ±100 for the full control effect; nearly all actives have a fitted effect of over 55% in size
Target sequence (A8B2U2 whole entry, looked up): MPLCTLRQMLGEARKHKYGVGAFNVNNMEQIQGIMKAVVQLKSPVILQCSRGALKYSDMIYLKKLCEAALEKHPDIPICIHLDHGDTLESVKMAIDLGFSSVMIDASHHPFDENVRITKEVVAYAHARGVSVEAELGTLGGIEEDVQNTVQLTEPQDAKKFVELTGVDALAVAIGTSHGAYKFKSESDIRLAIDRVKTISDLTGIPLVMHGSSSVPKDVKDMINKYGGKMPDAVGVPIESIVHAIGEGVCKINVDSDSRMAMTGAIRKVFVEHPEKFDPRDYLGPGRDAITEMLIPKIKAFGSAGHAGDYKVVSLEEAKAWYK
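Giardia FBPA (40 nM reagent) was preincubated 10 min at RT with compound (up to 57.5 uM final), then substrate plus GAPDH/TPI/NAD/arsenate coupling system with diaphorase/resazurin was added; resorufin fluorescence (525/598 nm) was read after 20 min.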
TbPYK inhibitor: T. brucei pyruvate kinase inhibition; Q57TT1; TbPYK enzyme, Kinase-Glo Plus ATP luminescence, 45 min; Potency, µM (doses to about 76.8 µM), for the others: top-dose activity, negative = inhibition, hits mostly inhibitors; 410,000 tested, 0.12% active; AID 624173; also: potency is read from the fitted curve at half-maximal effect; % is scaled to controls: 0 for no effect and ±100 for the full control effect; nearly all actives have a fitted effect of over 50% in size
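In this concentration-response screen, enzyme-free wells defined baseline while DMSO plates tracked drift. Each reaction combined TbPYK, substrate, compound and 130 uM ADP for 45 min at room temperature. Kinase-Glo Plus luminescence gave the signal.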
Numbers without * were called inactive; i = inactive; ? = inconclusive; · = not tested or not shown; [ ] = another dose, or the depositor's remark. Unless noted, calls follow the shape of the dose curve; as a rule, active = well fitted curve in the direction sought with a large enough effect; inconclusive = small, poorly fitted or top-dose-only effect, or another doubt; inactive = no such curve, though single readings can be large; an effect the other way counts as inactive or inconclusive.

SMILES	Cycloheximide cs	LmPK inh	Shiga inhibitor	RE007 growth inh	Giardia FBPA inh	TbPYK inhibitor
Cc1ccc(NC(=O)C(=O)NCCN2CCN(Cc3ccc([N+](=O)[O-])cc3)CC2)cc1	2.1	-0.6%	-10.6	-16.5%	1.3%	-5.4%
CC(C)c1ccc(C(=O)Nc2cc(-c3ccccc3F)nn2-c2ccccc2)cc1	·	·	·	·	·	2.5%
Cc1ccc(C(=O)NCC(=O)OCC(=O)Nc2cc(C)c(C)cc2[N+](=O)[O-])cc1	5.5	-3.6%	8.0	-4.5%	0.9%	1.9%
COc1ccccc1N1CCN(C(=O)CCc2nnc3n(C)c(=O)c4sccc4n23)CC1	·	·	·	·	·	-4.2%
CCN1C(=O)CC(N2CCN(c3ccc(C(=O)c4ccccc4)cc3)CC2)C1=O (centres undefined)	63.9*	-3.5%	105.8*	-17.9%	-9.4%	-3.6%
Cc1ccc(C)c(/C=C/C(=O)c2ccccc(=O)c2O)c1	111.1*	-2.1%	52.2*	?	?	-0.5%
CCc1cc(=O)oc2c(C)c3c(cc12)CN(CCc1ccccc1)CO3	·	·	·	·	·	-4.6%
O=C(CSc1nc2ccccc2o1)Nc1ccc(Cl)cc1	21.6*	2.5%	83.5*	12.7%	0.5%	0.0%
O=C(NNc1cccc(Cl)n1)Nc1ccccc1F	11.8	-1.9%	27.7	9.1%	1.6%	-2.8%
Cc1nn2c(C)c(C(=O)N3CCN(c4ccc(Cl)cc4)CC3)cnc2c1-c1ccc(F)cc1	·	·	·	·	·	0.0%
CCC(C)NC(=O)c1cc(-c2ccc(OC)cc2)on1 (centres undefined)	28.7*	-9.9%	66.4*	1.1%	0.1%	-0.1%
CSc1nc2sc3c(c2c(=O)n1C)CCC(C)C3 (centres undefined)	22.0*	-5.4%	11.2	-10.4%	5.2%	-12.5%
COc1ccc(C(=O)NNC(=O)c2ccc3ccccc3c2)cc1	·	·	·	10.3%	·	6.0%
CC1CC(=O)c2cnc(Nc3ccccc3)nc2C1 (centres undefined)	47.7*	-12.0%	55.3	6.8%	2.4%	-3.3%
O=C(NCCCc1ccccc1)c1ccccc1	39.8*	-4.2%	75.9*	-7.1%	2.4%	6.7%
CCOc1ccc(OCC)c(S(=O)(=O)N2CCN(c3cccc(C)c3C)CC2)c1	·	·	·	·	·	-14.4%
O=C(CSc1nc(-c2ccccc2)nc2c1Cc1ccccc1O2)N1CCCCC1	·	·	·	·	·	5.1%
COC(=O)c1ccc(-c2ccc(/C=N/N3C(=O)C4C5C=CC(CC5)C4C3=O)o2)cc1 (centres undefined)	34.5*	4.4%	36.6	10.2%	-1.0%	3.6%
CC1(C(=O)OCC(=O)Nc2ccc3ccccc3c2)CC1(Cl)Cl (centres undefined)	36.8*	2.4%	64.1*	-2.3%	-14.4%	3.4%
Cc1cc(Cl)cc2sc(NC(=O)C3CC3)nc12	10.8*	2.0%	14.7	-0.9%	4.0%	-3.0%
COc1ccc(-n2c(C)cc(C(=O)Cn3nnc4ccccc4c3=O)c2C)cc1	15.4*	6.0%	18.3	-19.5%	-11.0%	-6.5%
COc1ccccc1NC(=O)Nc1ccc(C(N)=O)cc1	12.8*	-8.4%	19.4	0.6%	-12.1%	1.8%
Cc1ccc(C(CC(=O)Nc2ccc(F)c(Cl)c2)N2Cc3ccccc3C2=O)cc1 (centres undefined)	·	·	·	·	·	-8.9%
CC(C)CC(=O)N=Nc1c(O)[nH]c2ccccc12	26.2*	-4.4%[11.5 µM]	105.7*	-6.3%	1.6%	-2.2%
CCOC(=O)C1(Cc2cccc(OC)c2)CCCN(C(=O)c2cc(CC(C)C)[nH]n2)C1 (centres undefined)	53.2*	-0.5%	86.6*	3.3%	·	-4.2%
SMILES	Cycloheximide cs	LmPK inh	Shiga inhibitor	RE007 growth inh	Giardia FBPA inh	TbPYK inhibitor
O=C(Nc1nc2c(s1)CN(Cc1ccccc1)CC2)C1CCCC1	22.7*	2.9%	28.5	-4.5%	-10.0%	-5.6%
Cc1cc2c(cc1Cl)C(c1ccc3c(c1)OCO3)CC(=O)O2 (centres undefined)	3.3	·	i	·	0.6%[89.2 µM]	·
Cc1ccc(C(=O)Nc2ccc(OCc3ccccc3)cc2)s1	18.4*	-8.1%	97.3	11.1%	0.8%	3.1%
COC(=O)N[C@H](C[N+](=O)[O-])C(C)(C)C	·	·	·	·	-0.5%	·
Cc1ccc(NC(=O)Nc2cccc(Cl)c2)c(C(=O)O)c1	23.9*	0.8%	56.3	2.4%	?	-17.3%
CC[C@@H](c1ccccc1)n1c(=O)n2n(c1=O)[C@H]1[C@H](O)[C@H]3O[C@@H]3/C(=N/OC/C=C(\C)CCC=C(C)C)[C@@H]1CC2	·	·	·	·	0.0%[12.9 µM]	·
CC(c1nc2ccccc2c(=O)[nH]1)N(C)c1ccc2ccccc2c1 (centres undefined)	-5.5	2.1%	21.6	4.4%	-17.9%	1.5%
Cc1cnc(NC(=O)COc2ccccc2)s1	59.0*	-11.7%	110.2*	3.5%	-6.5%	-2.0%
C/C(=N\NC(=O)c1cc(C)[nH]n1)c1cccs1	11.6	-23.5%	58.9*	-19.0%	2.9%	-0.2%
Cn1cccc1/C=N/N1CCN(c2ccccc2)CC1	40.8*	0.1%	130.3*	-20.6%	?	-14.3%
c1ccc(CCNc2ncnc3ccccc23)cc1	49.4*	-2.0%	56.9	4.4%	-0.5%	2.5%
Cc1cc(NC(=O)c2cccc([N+](=O)[O-])c2)no1	-2.1	9.2%	29.2	-15.6%	4.2%	-1.8%
CC(=O)CCS(=O)(=O)c1ccc(Oc2ccc(S(=O)(=O)CCC(C)=O)cc2)cc1	17.5*	3.1%	23.2*	-15.6%	8.1%	3.7%
CCCN(CCC)CCNC(=O)CCC(=O)Nc1ccc2nc(N3CCOCC3)cc(C)c2c1	39.9*	-4.1%	75.4*	-3.6%	-7.4%	8.8%
Cc1nc(N2CCOCC2)c2nc(-c3ccccc3)n(CC3CCN(C)CC3)c2n1	·	·	·	·	-6.3%	·
O=C(c1ccccc1)[C@@H]1O[C@H]1c1ccc(-c2ccccc2)cc1	·	·	·	·	2.7%	·
Cc1cc(C(=O)COC(=O)CC2Sc3ccccc3NC2=O)c(C)n1-c1ccc2c(c1)OCO2 (centres undefined)	27.0*	0.0%	36.6	-10.7%	-14.0%	-3.0%
CC(C)NS(=O)(=O)c1ccc(NC(=O)Cc2cccs2)cc1	23.8*	-1.6%	40.5*	7.5%	6.1%	-6.2%
Cc1coc2cc3oc(=O)c(CCC(=O)NCCCn4ccnc4)c(C)c3cc12	-1.1	3.2%	7.2	-17.2%	-9.1%	0.3%
COc1ccc(CCNS(=O)(=O)c2ccc(Br)s2)cc1	29.2*	-9.4%	38.6*	4.8%	·	-0.6%
Cc1ccc(-c2nc(C#N)c(NCCN3CCCCC3)o2)cc1	15.2*	-1.7%	24.8*	-8.1%	1.0%	4.3%
CCc1cccc2c1NC(=O)C21N2CCCC2C(C(=O)c2ccc3ccccc3c2)C12C(=O)Nc1ccccc12 (centres undefined)	1.3	3.1%	-4.2	-1.2%	-12.5%	-11.8%
C[C@@H]1CC[C@]2(C(=O)O)CC[C@]3(C)C(=CCC4[C@@]5(C)C[C@@H](O)[C@H](O)[C@@](C)(CO)C5[C@H](O)C[C@]43C)C2[C@H]1C (some centres undefined)	-5.6	·	-6.5	·	5.0%	·
COc1ccc2oc(=O)cc(CN3CCN(C(=O)c4ccccc4Br)CC3)c2c1	·	·	·	·	·	3.0%
Cc1ccc(C(=O)Nc2ccc(Cl)cc2C(F)(F)F)c(Cl)c1	30.7*	4.3%	56.1*	-14.6%	0.6%	3.7%
